Screening results from PubChem.
Cruzain inh noDet = cruzain (T. cruzi) inhibition without detergent. AID 1476. Potency, µM, inactives show max response, negative = inhibition, actives largely listed as inhibitors. actives 2.3% (n = 200,000). purified cruzain, Z-FR-AMC fluorescence, no detergent. P25779;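 further: plate controls were enzyme without inhibitor for no effect and buffer without enzyme for full effect; nearly all actives have a fitted effect of over 40% in size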
Target sequence (P25779 123-467 limits assumed): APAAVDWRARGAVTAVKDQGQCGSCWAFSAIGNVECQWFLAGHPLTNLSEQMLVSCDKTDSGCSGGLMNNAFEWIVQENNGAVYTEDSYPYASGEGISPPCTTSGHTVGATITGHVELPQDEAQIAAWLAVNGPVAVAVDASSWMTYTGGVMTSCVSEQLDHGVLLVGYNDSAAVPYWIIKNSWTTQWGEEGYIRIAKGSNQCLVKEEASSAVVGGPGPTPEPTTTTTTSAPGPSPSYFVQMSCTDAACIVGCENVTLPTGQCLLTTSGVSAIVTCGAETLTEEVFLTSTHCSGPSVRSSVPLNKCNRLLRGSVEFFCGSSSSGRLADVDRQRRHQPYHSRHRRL
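Purified cruzain at 1.5 nM, pre-incubated 15 min with compound at room temperature in 100 mM sodium acetate pH 5.5, 5 mM DTT, 0.00005% Triton X-100. Reaction started with 2 uM Z-FR-AMC; AMC fluorescence increase over 60 s gives rate.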
Cruzain Triton = inhibitors of Trypanosoma cruzi cruzain with detergent. purified cruzain, Z-FR-AMC fluorescence, 0.01% Triton. Potency, µM, for inactives: max response, negative = inhibition, actives largely listed as inhibitors. actives 0.43% (n = 200,000). AID 1478;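 further: plate controls were neutral wells for no effect and buffer without enzyme for full effect; nearly all actives have a fitted effect of over 40% in size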
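Detergent-containing arm of a paired screen for aggregation-based inhibition: 0.01% Triton X-100 present. Cruzain at 1.5 nM cleaved 2 uM Z-FR-AMC at pH 5.5 with 5 mM DTT; AMC fluorescence gain over 60 s measured activity.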
The depositor's hits bear a star; ? = inconclusive. The list is not random: actives were taken first. Their share in the collection is about 2.5%. The call rests on the fitted dose curve; in most records, active means well fitted curve in the direction sought with a large enough effect; inconclusive means small, poorly fitted or top-dose-only effect, or another doubt; inactive means no such curve, though single readings can be large; an effect the other way counts as inactive or inconclusive. Potency means the concentration at half of the fitted maximal effect.

SMILES | Cruzain inh noDet | Cruzain Triton
CCOC(=O)c1cc(-c2ccccc2)sc1NC(=O)C(C)C | 4% | -14%
CC[C@@H]1C(c2ccccc2)=NN(c2ccc(Br)cc2)[C@H]1C(=O)N1CCOC1=O | 25µM* | -1%
CCOC(=O)Cn1c(-c2nonc2NC(=O)c2ccccc2F)nc2ccccc21 | 25µM* | -2%
C/C(=N\Nc1nc(-c2ccc(C)cc2C)cs1)c1cc2ccccc2oc1=O | ? | -20%
Cc1ccccc1Cn1c(CN2CCCC(C)C2)nc2c1c(=O)n(C)c(=O)n2C (stereo not given) | 6% | -1%
CCOC(=O)c1sc2ccccc2c1S(=O)(=O)N1CCN(c2cc(C)ccc2C)CC1 | 20µM* | -4%
Cc1ccc(CCNC(=O)c2ccc3c(=O)n(-c4ccc(C)cc4)c(=O)[nH]c3c2)cc1 | 3% | 1%
C=C(C)[C@H]1CC[C@]2(CO)CC[C@]3(C)[C@@H](CC[C@H]4[C@@]5(C)CC[C@@H](O)C(C)(C)[C@@H]5CC[C@@]43C)[C@H]12 | -16% | -2%
COC(=O)c1ccc(C(C(=O)NC2CCCCC2)N(CCc2ccccc2)C(=O)Cc2cccs2)cc1 (stereo not given) | 13µM* | 0%
CCc1ccc(NC(=O)c2ccc3oc(=O)n(Cc4ccccc4)c3c2)cc1 | 30% | 1%
Cc1cccc(C)c1NC(=O)C1CCCN1S(=O)(=O)c1cccc2nsnc12 (stereo not given) | -10% | 1%
Cn1c(=O)c2c(nc(-c3ccccc3)n2C)n(Cc2ccccc2)c1=O | 20% | -2%
COc1ccc2cc(CN(CCc3ccccc3)Cc3nnnn3Cc3ccco3)c(=O)[nH]c2c1 | 14% | -12%
CCOC(=O)c1ccccc1NC(=O)Cn1c(=O)n(CCC(=O)NCc2ccccc2OC)c(=O)c2ccccc21 | -7% | -2%
O=C(COC(=O)c1cccs1)Nc1nc(-c2ccccc2)cs1 | 10µM* | 0%
O=c1c(-c2cccc(Cl)c2)nc2cncnc2n1Cc1ccccc1Cl | -11% | 3%
CCc1nnc(NS(=O)(=O)c2ccc(NC(=S)NC(=O)/C=C/c3ccc(C(C)C)cc3)cc2)s1 | ? | 14µM*
COc1ccc(S(=O)(=O)N2CCCCC2)cc1 | 5% | -2%
COc1cccc(NC(=O)c2oc3ccc(S(=O)(=O)N4CCC5(CC4)OCCO5)cc3c2C)c1 | ? | -2%
Cc1ccc(/C=C2/SC(=S)N(CC(=O)Nc3ncc(Cc4ccc(C)cc4)s3)C2=O)cc1 | 4µM* | -4%
COc1ccc(/C=N/NC(=S)Nc2ccccc2)cc1COc1ccc(F)cc1 | 7.9µM* | -9%
O=C(NCCc1ccc(Cl)cc1)C1(c2cccs2)CCOCC1 | 8% | -1%
COC(=O)c1c(NS(=O)(=O)c2ccc3ccccc3c2)sc2c1CCCC2 | ? | 1%
COc1ccc(/C=N/NC(=O)c2ccc(Cn3cc([N+](=O)[O-])cn3)o2)cc1O | -21% | -6%
COC(=O)c1cc2sc(Cl)cc2n1CC(=O)Nc1cccc(SC)c1 | 25µM* | -16%
SMILES | Cruzain inh noDet | Cruzain Triton
CC(C)Cc1nn2c(=O)cc(COC(=O)c3ccccc3NC(=O)C3CCCCC3)nc2s1 | 2% | 1%
COc1ccc(NCc2cc3cc4c(cc3n(CC(=O)Nc3ccc(C)cc3)c2=O)OCO4)cc1 | 20µM* | -6%
COc1ccc(-c2noc(CSc3nc4ccccc4[nH]3)n2)cc1OC | -11% | -14%
N#Cc1c(N)nc(SCc2ccncc2)c(C#N)c1-c1cccs1 | 25µM* | -6%
Cc1ccccc1OCc1nnc(SCC(=O)Nc2ccc3nc(SCC(=O)Nc4ccccc4)sc3c2)n1C | 25µM* | 0%
CC(C)CN(C)c1nc(N)c(C(=O)N=C(N)N)nc1Cl | 5% | -9%
COc1cccc(CN2C(=O)c3ccccc3Sc3ccc(C(=O)OCc4ccco4)cc32)c1 | -11% | -2%
O=C(Nc1c(C(=O)Nc2cccc(F)c2)oc2ccccc12)c1cc2ccccc2o1 | 16µM* | -3%
CCCC(=O)Nc1nnc(SCc2cc(=O)n3cccc(C)c3n2)s1 | 4% | 3%
Cn1c(SCc2cccc(F)c2)nc2c([nH]c3ccccc32)c1=O | -6% | 0%
Cc1ccc(S(=O)(=O)c2cc(OC(=O)c3ccco3)ccc2OC(=O)c2ccco2)cc1 | -20% | -5%
CN(CC(=O)Nc1ccccc1Cl)S(=O)(=O)c1ccc(C(=O)N2CCOCC2)s1 | 8% | 1%
Cc1ccc(N(Cc2cccs2)C(=O)c2ccc(OC(C)C)cc2)cc1 | -23% | -13%
COc1cccc(OCCSc2nc3ccccc3n2CC(=O)N2CCOCC2)c1 | 21% | -3%
O=C(c1cc2c(=O)oc3ccccc3c2s1)N1CCN(c2cccc(Cl)c2)CC1 | -6% | 0%
CC(CNC(=O)c1csc2c1CCCCC2)c1ccccc1 (stereo not given) | 6% | -6%
Cc1ccc2c(c1)c1c3n2CCN(C(=O)CN2CCN(C)CC2)C3CCC1 (stereo not given) | -10% | -3%
O=C1c2cccnc2-c2ncccc21 | -4% | -3%
COCCn1c(=O)c(-c2cc(F)cc(F)c2)nc2cnc(Nc3cccc(OC)c3)nc21 | -1% | 0%
O=C(/C=C\c1ccc2c(c1)OCO2)Nc1c2c(nn1-c1ccc(Cl)cc1)CSC2 | 25µM* | -5%
CCOc1ccc(OCC)c(NC(=O)c2cnn(-c3ccc(F)cc3)c2-n2cccc2)c1 | ? | -7%
CCn1c2ccc(C)cc2c2nnc(NN)nc21 | -24% | -17%
CCc1cccc(C)c1NC(=O)Cn1ccn(Cc2ccc(Cl)cc2)c(=O)c1=O | 7% | 0%
S=C([S-])NCCNC(=S)[S-].[Zn+2] | ? | 32µM*
Cc1cc(C)c2nc(N(Cc3cccnc3)C(=O)Cc3ccccc3)sc2c1 | -26% | -2%
SMILES | Cruzain inh noDet | Cruzain Triton
Cc1cccc(NC(=O)c2ccc(N3CCCCC3)c([N+](=O)[O-])c2)n1 | -9% | 0%
CCc1ccc(CNC(=O)c2ccc3c(c2)c(C)c(C)n3Cc2ccccc2)cc1 | 32µM* | 2%
CC[C@H](C)[C@@H](NC(=O)O[C@H]1C(=O)c2ccc(OC)cc2O[C@@H]1c1ccc2c(c1)OCO2)C(=O)OC | -5% | -7%
Cc1cccc(C(=O)Nc2nnc(SCC(=O)Nc3ccc4c(c3)oc3ccccc34)s2)c1 | 20µM* | -3%
Cc1ccc2cccc(NC(=O)c3ccc(-c4ccc(Br)cc4)o3)c2n1 | -12% | 1%
COc1ccc2[nH]c(C)c(CCNS(=O)(=O)c3cc(F)ccc3OC)c2c1 | -5% | -5%
CC(CNC(=O)CCn1c(=O)c2cccn2c2ccc(F)cc21)c1ccccc1 (stereo not given) | 30% | -7%
C/C(=N\NC(=O)c1ccc([N+](=O)[O-])c(C)c1)c1ccccc1Cl | 15% | -2%
Cc1cc(Cl)ccc1NC(=O)c1cc2ccccn2n1 | -9% | -3%
Cc1cc(O)ccc1Nc1nc2ccccc2nc1Nc1ccc(O)cc1C | 10µM* | -18%
CCOc1ccc(C(=O)Nc2cccc(NC(=O)c3ccc(C(C)(C)C)cc3)c2)cc1Br | 7.9µM* | 1%
Cc1ccc(SCc2nnc(NC(=O)c3ccccc3)s2)cc1 | 10µM* | 7%
Cc1ccc(-c2cc(C(=O)Nc3ccc4c(c3)OCCO4)c3ccccc3n2)cc1 | 10µM* | -1%
